From PubChem BioAssay (NCI)
Compounds without any hit were thinned out: in the full panel of roughly 83,000, 20% have a hit.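 How to read the values: 0–100, growth inhibition (40 = 60% inhibited); 0, no net growth; -100 to 0, cell death (-40 = 40% of starting cells died; -100 = all dead).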 Calls of active or inactive are those of the source. Rule for the calls: active = growth percent below 10; inactive = the rest.

Legend:
Experiment in all cases: NCI-60 one-dose screen, 48 h (100 = growth as untreated, 0 = no growth, -100 = all killed)
Conditions in all cases: 10 µM unless noted
DU-145 prostate = test system: DU-145 prostate
K-562 leukemia = test system: K-562 leukemia
MALME-3M melanoma = test system: MALME-3M melanoma
MDA-MB-231 breast = test system: MDA-MB-231 breast
RXF 393 renal = test system: RXF 393 renal
SF-268 CNS = test system: SF-268 CNS
SF-295 CNS = test system: SF-295 CNS
SF-539 CNS = test system: SF-539 CNS
UACC-257 melanoma = test system: UACC-257 melanoma
M14 melanoma = test system: M14 melanoma
HCT-15 colon = test system: HCT-15 colon
HT29 colon = test system: HT29 colon
SNB-75 CNS = test system: SNB-75 CNS
SNB-19 CNS = test system: SNB-19 CNS
U251 CNS = test system: U251 CNS
PC-3 prostate = test system: PC-3 prostate
UACC-62 melanoma = test system: UACC-62 melanoma
LOX IMVI melanoma = test system: LOX IMVI melanoma
SK-MEL-28 melanoma = test system: SK-MEL-28 melanoma

Measured: growth

C=C1C(=O)O[C@H]2[C@H]1CC/C(C=Nc1c(N)cc(F)cc1Br)=C\CC[C@@]1(C)O[C@@H]21
inactive: DU-145 prostate 55.2% | K-562 leukemia 20.3% | MALME-3M melanoma 99.5% | MDA-MB-231 breast 65.1% | RXF 393 renal 66.3% | SF-268 CNS 83.1% | SF-295 CNS 99.7% | SF-539 CNS 86.9% | UACC-257 melanoma 81.9% | M14 melanoma 66.2% | HCT-15 colon 30.6% | HT29 colon 36.4% | SNB-75 CNS 91.2% | SNB-19 CNS 76.7% | U251 CNS 87.3% | PC-3 prostate 58.3% | UACC-62 melanoma 90.1% | LOX IMVI melanoma 66.2% | SK-MEL-28 melanoma 80%

Cc1cnc(SCc2ccc(Cl)cc2Cl)nc1Nc1ccc(Cl)c(Cl)c1
inactive: DU-145 prostate 95.1% | K-562 leukemia 69.3% | MALME-3M melanoma 103% | MDA-MB-231 breast 88.3% | RXF 393 renal 97.4% | SF-268 CNS 90.5% | SF-295 CNS 92.8% | SF-539 CNS 105% | UACC-257 melanoma 91.4% | M14 melanoma 98.7% | HCT-15 colon 99.8% | HT29 colon 85.1% | SNB-75 CNS 85.4% | SNB-19 CNS 96.7% | U251 CNS 93.9% | PC-3 prostate 71.6% | UACC-62 melanoma 53.4% | LOX IMVI melanoma 81.2% | SK-MEL-28 melanoma 111%

COc1cc(NCC(=O)Nc2cc(Nc3ccc(C)cc3)ncn2)c(Cl)c(OC)c1Cl
inactive: DU-145 prostate 102% | K-562 leukemia 80.6% | MALME-3M melanoma 111% | MDA-MB-231 breast 64.2% | RXF 393 renal 118% | SF-268 CNS 88.6% | SF-295 CNS 82.8% | SF-539 CNS 95.5% | UACC-257 melanoma 89% | M14 melanoma 88.4% | HCT-15 colon 89.9% | HT29 colon 95.3% | SNB-75 CNS 78.4% | SNB-19 CNS 95.9% | U251 CNS 87.2% | PC-3 prostate 69.1% | UACC-62 melanoma 75.3% | LOX IMVI melanoma 84.5% | SK-MEL-28 melanoma 107%

N#Cc1ccc(Oc2ccc3ccc(=O)oc3c2)cc1
inactive: DU-145 prostate 107% | K-562 leukemia 79% | MALME-3M melanoma 126% | MDA-MB-231 breast 98.5% | RXF 393 renal 81.8% | SF-268 CNS 105% | SF-295 CNS 112% | SF-539 CNS 101% | UACC-257 melanoma 114% | M14 melanoma 92% | HCT-15 colon 98% | HT29 colon 114% | SNB-75 CNS 97.2% | SNB-19 CNS 89.3% | U251 CNS 91.7% | PC-3 prostate 94.5% | UACC-62 melanoma 88.3% | LOX IMVI melanoma 93.4% | SK-MEL-28 melanoma 107%

COc1cc(NC(=O)c2cc(O)c(C/C=C(\C)CCC=C(C)C)c(O)c2)cc2c1O[C@]1(C)CC[C@@H](O)C(C)(C)[C@H]1C2
active: K-562 leukemia 0.252% | MALME-3M melanoma -18.5% | MDA-MB-231 breast -33.7% | RXF 393 renal -38.7% | SF-295 CNS -8.51% | SF-539 CNS -51.2% | M14 melanoma -15.4% | HT29 colon 2.06% | SNB-75 CNS 0.372% | SNB-19 CNS 8.74% | U251 CNS 0.579% | UACC-62 melanoma -4.89% | LOX IMVI melanoma -65.8% | SK-MEL-28 melanoma 8.85%
inactive: DU-145 prostate 20.3% | SF-268 CNS 15.7% | UACC-257 melanoma 34.4% | HCT-15 colon 10.4% | PC-3 prostate 13.1%

O=C(CSC(=S)N1CCCCC1)Nc1ccccc1
inactive: DU-145 prostate 106% | K-562 leukemia 90.2% | MALME-3M melanoma 101% | MDA-MB-231 breast 103% | RXF 393 renal 110% | SF-268 CNS 93.3% | SF-295 CNS 103% | SF-539 CNS 101% | UACC-257 melanoma 92.4% | M14 melanoma 98.6% | HCT-15 colon 99.1% | HT29 colon 91.2% | SNB-75 CNS 93.1% | SNB-19 CNS 99.6% | U251 CNS 97.6% | PC-3 prostate 92.6% | UACC-62 melanoma 91.6% | LOX IMVI melanoma 94.2% | SK-MEL-28 melanoma 104%

CCC[S@@](=O)c1ccc2nc(NC(=O)OC)[nH]c2c1
inactive: DU-145 prostate 107% | K-562 leukemia 40.9% | MALME-3M melanoma 89.2% | MDA-MB-231 breast 83.3% | RXF 393 renal 95.2% | SF-268 CNS 96.1% | SF-295 CNS 88% | SF-539 CNS 90.8% | UACC-257 melanoma 57% | M14 melanoma 73.2% | HCT-15 colon 68.3% | HT29 colon 62.5% | SNB-75 CNS 82.6% | SNB-19 CNS 87.6% | U251 CNS 82.2% | PC-3 prostate 78.4% | UACC-62 melanoma 72.7% | LOX IMVI melanoma 90.2% | SK-MEL-28 melanoma 89.3%

N#CC1C(c2ccc(Cl)cc2)=Nc2c(c(-c3ccccc3)nn2-c2ccccc2)C12C(=O)Nc1ccc(Cl)cc12 (stereo not drawn)
inactive: DU-145 prostate 74% | K-562 leukemia 19.1% | MALME-3M melanoma 70.3% | MDA-MB-231 breast 41.2% | RXF 393 renal 28.3% | SF-268 CNS 39.1% | SF-295 CNS 28.1% | SF-539 CNS 43.8% | UACC-257 melanoma 53.6% | M14 melanoma 34.6% | HCT-15 colon 20.5% | HT29 colon 22.5% | SNB-75 CNS 45.8% | SNB-19 CNS 24.1% | U251 CNS 18.6% | PC-3 prostate 11.8% | UACC-62 melanoma 48.2% | LOX IMVI melanoma 43.9% | SK-MEL-28 melanoma 52%

C#C[C@@]1(O)[C@@H](CO)O[C@@H](n2cc(F)c3c(N)ncnc32)[C@@H]1O
inactive: SF-268 CNS 15.9% | SNB-19 CNS 20.7% | SK-MEL-28 melanoma 45.2%
active: DU-145 prostate 2.84% | K-562 leukemia 9.21% | MALME-3M melanoma -30.2% | MDA-MB-231 breast -14.8% | RXF 393 renal -36.8% | SF-295 CNS -23% | SF-539 CNS 0.929% | UACC-257 melanoma 2.98% | M14 melanoma -42% | HCT-15 colon -5.29% | HT29 colon 5.9% | SNB-75 CNS -34.3% | U251 CNS 8.64% | PC-3 prostate 5.02% | UACC-62 melanoma -51.9% | LOX IMVI melanoma -66.3%

COC(=O)c1nc(-c2ccccc2)oc1S(=O)(=O)n1nc(C)cc1N
inactive: DU-145 prostate 92.5% | MDA-MB-231 breast 92.7% | RXF 393 renal 104% | SF-268 CNS 83.2% | SF-295 CNS 95.4% | SF-539 CNS 76.1% | UACC-257 melanoma 83.3% | M14 melanoma 67.1% | HCT-15 colon 46.9% | HT29 colon 17.5% | SNB-75 CNS 82.3% | SNB-19 CNS 96.6% | U251 CNS 101% | PC-3 prostate 104% | UACC-62 melanoma 89.4% | LOX IMVI melanoma 76.8%
active: K-562 leukemia 3.02% | MALME-3M melanoma -37.1%

N#CCNc1ccc(C(=O)O)cc1
inactive: DU-145 prostate 113% | K-562 leukemia 97.4% | MALME-3M melanoma 105% | MDA-MB-231 breast 104% | RXF 393 renal 101% | SF-268 CNS 105% | SF-295 CNS 104% | SF-539 CNS 110% | UACC-257 melanoma 98.4% | M14 melanoma 110% | HCT-15 colon 105% | HT29 colon 101% | SNB-75 CNS 103% | SNB-19 CNS 102% | U251 CNS 95% | PC-3 prostate 94.3% | UACC-62 melanoma 107% | LOX IMVI melanoma 98.5% | SK-MEL-28 melanoma 118%

C=C(C)[C@@H]1CC[C@]2(C(=O)OCCOCCOCC[P+](c3ccccc3)(c3ccccc3)c3ccccc3)CC[C@]3(C)[C@H](CC[C@@H]4[C@@]5(C)CC[C@H](OC(C)=O)C(C)(C)[C@@H]5CC[C@]43C)[C@@H]12
active: DU-145 prostate -91.1% | K-562 leukemia -74.3% | MALME-3M melanoma -85.1% | MDA-MB-231 breast -91.3% | RXF 393 renal -90.4% | SF-268 CNS -74.7% | SF-295 CNS -92% | SF-539 CNS -90.9% | UACC-257 melanoma -83.4% | M14 melanoma -83.1% | HCT-15 colon -81.3% | HT29 colon -88.5% | SNB-75 CNS -87.2% | SNB-19 CNS -93.6% | U251 CNS -95.4% | PC-3 prostate -90.2% | UACC-62 melanoma -86.5% | LOX IMVI melanoma -93.2% | SK-MEL-28 melanoma -86.7%

O=C1c2ccccc2C(=O)c2c1oc1c2c(=O)[nH]c2ccccc21
inactive: DU-145 prostate 82% | K-562 leukemia 55.2% | MALME-3M melanoma 124% | MDA-MB-231 breast 10.3% | RXF 393 renal 97.2% | SF-268 CNS 91% | SF-295 CNS 92.7% | SF-539 CNS 90.3% | UACC-257 melanoma 112% | M14 melanoma 73.4% | HCT-15 colon 44.7% | HT29 colon 103% | SNB-75 CNS 113% | SNB-19 CNS 104% | U251 CNS 79% | PC-3 prostate 65.5% | UACC-62 melanoma 88.7% | LOX IMVI melanoma 56.1% | SK-MEL-28 melanoma 112%

CN(CCC#N)C(=O)Nc1ccccc1
inactive: DU-145 prostate 115% | K-562 leukemia 96.2% | MALME-3M melanoma 100% | MDA-MB-231 breast 116% | RXF 393 renal 114% | SF-268 CNS 106% | SF-295 CNS 109% | SF-539 CNS 105% | UACC-257 melanoma 94.1% | M14 melanoma 109% | HCT-15 colon 104% | HT29 colon 94.6% | SNB-75 CNS 99.2% | SNB-19 CNS 109% | U251 CNS 102% | PC-3 prostate 99.5% | UACC-62 melanoma 101% | LOX IMVI melanoma 96.2% | SK-MEL-28 melanoma 112%

C=C(C)[C@@H]1CC[C@]2(C(=O)N=C=S)CC[C@]3(C)[C@H](CC[C@@H]4[C@@]5(C)CCC(=O)C(C)(C)[C@@H]5CC[C@]43C)[C@@H]12
inactive: DU-145 prostate 33.5% | K-562 leukemia 18.8% | MALME-3M melanoma 40.7% | MDA-MB-231 breast 18% | RXF 393 renal 50.6% | SF-268 CNS 36.5% | SF-295 CNS 36% | SF-539 CNS 31.8% | UACC-257 melanoma 54.7% | M14 melanoma 39.3% | HCT-15 colon 20.3% | HT29 colon 15.5% | SNB-75 CNS 43.6% | SNB-19 CNS 28.1% | U251 CNS 23.9% | PC-3 prostate 20.8% | UACC-62 melanoma 44.5% | LOX IMVI melanoma 41.4% | SK-MEL-28 melanoma 66%

Cc1cccc(C)c1Nc1nnc(-c2ccc(F)cc2)o1
inactive: DU-145 prostate 99.9% | K-562 leukemia 118% | MALME-3M melanoma 96.5% | MDA-MB-231 breast 104% | RXF 393 renal 98.5% | SF-268 CNS 96.2% | SF-295 CNS 102% | SF-539 CNS 99.7% | UACC-257 melanoma 116% | M14 melanoma 96.8% | HCT-15 colon 110% | HT29 colon 111% | SNB-75 CNS 80.2% | SNB-19 CNS 104% | U251 CNS 104% | PC-3 prostate 98.6% | UACC-62 melanoma 103% | LOX IMVI melanoma 95.1% | SK-MEL-28 melanoma 100%
